The list is not random: actives were taken first. Their share in the collection is about 9.4%.
ELG1 genotoxic: genotoxicity induction in ELG1-luciferase HEK293T cells; 330,000 tested, 1.3% active; HEK293T ELG1-luciferase reporter, luminescence, 16 h; Potency, µM (highest dose often 46 µM), for the others: top-dose activity change, positive = activation, actives largely listed as activators; further: % of control where 0% means no effect; nearly all actives have a fitted effect of over 60% in size
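Step 1: seed 2,000 HEK293T ELG1-luciferase cells per well. Step 2: add compound or DMSO, incubate 16 hr at 37 °C. Step 3: ONE-Glo, 30 min at room temperature, read luminescence.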
SMN2 splice up: increases expression of the SMN2 splice variant; HEK293 SMN2-luciferase splicing reporter, luminescence, 30-36 h; Potency, µM (doses to about 46.1 µM), for the others: top-dose activity change, positive = activation, actives largely listed as activators; 210,000 tested, 2.8% active; AID 1458; further: % of control where 0% means no effect; nearly all actives have a fitted effect of over 55% in size
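HEK293 cells carry an SMN2 […]–luciferase reporter in which exon 7 inclusion puts luciferase in frame. Cells were plated 10-12 h before compound addition, then incubated 30-36 h at 37C. ONE-Glo luminescence was read; sodium butyrate at 4.5 mM final served as control.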
ELG1 repair inh: ELG1-dependent DNA repair inhibition; HEK293T ELG1-luciferase reporter, luminescence, 16 h; DNA damage induced by 5-fluorouridine; Potency, µM (highest dose often 46.1 µM), inactives show at the top dose activity change, negative = inhibition, most hits filed as inhibitors; 330,000 tested, 2.3% active; further: on the % scale 0 is the no-effect control and ±100 the full control effect; nearly all actives have a fitted effect of over 55% in size
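Cells (2,000 per well) received 5-fluorouridine plus test compound or DMSO and were incubated 16 hr at 37 °C, 5% CO2. Luciferase activity was read by luminescence 30 min after ONE-Glo addition; signal suppression marked inhibition of damage-induced ELG1 function.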
FLuc counter: inhibits or activates purified firefly luciferase, miR-21 counter-screen; 360,000 tested, 6.9% active; Potency, µM (titrated, usually from 57.5 µM), without a hit: top-dose activity change, negative = inhibition, most hits filed as inhibitors; P08659; purified FLuc, Km substrates, luminescence inhibition;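 further: plate controls were vehicle for no effect and reference inhibitor for full effect; nearly all actives have a fitted effect of over 55% in size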
Target sequence (P08659 whole entry, looked up): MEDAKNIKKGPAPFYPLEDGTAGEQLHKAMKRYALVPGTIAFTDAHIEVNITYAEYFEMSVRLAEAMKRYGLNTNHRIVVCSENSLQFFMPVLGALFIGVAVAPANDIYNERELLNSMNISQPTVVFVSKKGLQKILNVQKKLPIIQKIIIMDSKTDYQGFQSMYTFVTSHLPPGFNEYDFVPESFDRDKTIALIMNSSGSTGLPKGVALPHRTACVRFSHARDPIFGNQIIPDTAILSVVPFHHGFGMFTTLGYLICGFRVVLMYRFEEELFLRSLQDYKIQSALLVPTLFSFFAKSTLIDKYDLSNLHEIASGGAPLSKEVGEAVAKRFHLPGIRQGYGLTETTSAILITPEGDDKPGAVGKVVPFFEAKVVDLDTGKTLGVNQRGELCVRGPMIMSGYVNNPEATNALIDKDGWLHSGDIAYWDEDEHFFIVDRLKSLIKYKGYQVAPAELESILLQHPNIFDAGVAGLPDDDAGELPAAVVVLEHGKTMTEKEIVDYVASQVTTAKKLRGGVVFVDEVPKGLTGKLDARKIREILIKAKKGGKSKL
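Purified P. pyralis luciferase (10nM final) with 10uM D-luciferin and 10uM ATP (Km levels) in 50mM Tris acetate pH 7.5, 10mM Mg acetate, 0.01% Tween-20, 0.05% BSA; qHTS 6-point titration, ~60 µM downward; luminescence read.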
Rab9 prom act: activates the Rab9 promoter; Huh7 Rab9 promoter-luciferase reporter, luminescence, 24 h; Potency, µM (highest dose often 9.22 µM), without a hit: at the highest dose activation, negative = inhibition, most hits filed as activators; 320,000 tested, 2.8% active; further: % of control where 0% means no effect; nearly all actives have a fitted effect of over 60% in size
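Measured in stably transfected Huh7 cells bearing a Rab9 promoter–luciferase construct: 24 h compound treatment at 37 °C, followed by luminescence detection.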
NPC1 prom act: activators of NPC1 promoter. Huh7 NPC1 promoter luciferase reporter, 24 h. Potency, µM (series often up to 9.22 µM), for inactives: at the top dose activation, most hits filed as activators. 320,000 tested, 2.4% active. AID 485313; further: % of control where 0% means no effect; nearly all actives have a fitted effect of over 60% in size
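Compounds in DMSO were transferred onto Huh7 NPC1-luciferase reporter cells pre-incubated 2 h; after 24 h at 37 °C, Amplite reagent was dispensed and luminescence recorded 10 min later.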
Active calls of the source: *; ! = not active in a repeat; [ ] = remark or other dose. The call rests on the fitted dose curve; in most records, active means well fitted curve in the direction sought with a large enough effect; inconclusive means small, poorly fitted or top-dose-only effect, or another doubt; inactive means no such curve, though single readings can be large; an effect the other way counts as inactive or inconclusive. Potency means the concentration at half of the fitted maximal effect.

`CCOc1ccc(Cc2nc(-c3nonc3N)no2)cc1OCC` gave ELG1 genotoxic 2.5%, SMN2 splice up 10.3%, ELG1 repair inh 10.0%, FLuc counter 1.6%, Rab9 prom act 10.0% and NPC1 prom act 8.1%.
Screening CCC(C)N1CC(O)=C(c2nc3ccccc3[nH]2)C1=N (configuration not stated) returned ELG1 genotoxic inconclusive, SMN2 splice up -5.8%, ELG1 repair inh inconclusive, FLuc counter 16.9µM*, Rab9 prom act inconclusive and NPC1 prom act inconclusive.
`CCOC(=O)CC(=O)CSc1nc2c(cc1C#N)CCC2` gave ELG1 genotoxic 1.9%, SMN2 splice up -4.3%, ELG1 repair inh 17.3%, FLuc counter 13.5µM*, Rab9 prom act 6.0% and NPC1 prom act -1.5%.
For Cc1cc(C)c2sc(N(CCCN(C)C)C(=O)c3ccc(S(=O)(=O)N4CCc5ccccc5C4)cc3)nc2c1 the results were ELG1 genotoxic inconclusive, ELG1 repair inh 13µM*, FLuc counter 4.7%, Rab9 prom act -34.4% and NPC1 prom act -34.2%.
O=C(Nc1ccc(-c2nc3cc(Cl)ccc3o2)cc1)c1cc2ccccc2o1 was read as SMN2 splice up -6.6% and FLuc counter 4.5%.
COc1ccc(C(=O)Nc2ccc(-c3nc4ncccc4o3)cc2C)cc1Br was read as SMN2 splice up inconclusive and FLuc counter 0.1%.
For COc1ccc(-c2csc(Nc3cc(C)ccn3)n2)cc1OC the results were ELG1 genotoxic 4.9%, ELG1 repair inh inconclusive, FLuc counter 10.7µM*, Rab9 prom act inconclusive and NPC1 prom act inconclusive.
Nc1ccc(C(=O)N/N=C/c2cccc(Oc3ccccc3)c2)cc1 was read as ELG1 genotoxic 4.9%, ELG1 repair inh inconclusive, FLuc counter 12µM*, Rab9 prom act 9.3% and NPC1 prom act -0.5%.
Screening COc1ccc(COc2cc(-c3cccc(OC)c3)nc3ccc(NC(=O)c4cccnc4)cc23)cc1 returned ELG1 genotoxic -6.6%, SMN2 splice up -26.0%, ELG1 repair inh 2.91µM*, FLuc counter -1.8%, Rab9 prom act 0.6% and NPC1 prom act -2.9%.
For CC(C)(C)c1ccc(-c2nc(C#N)c(NCCCn3ccnc3)o2)cc1 the results were ELG1 genotoxic -2.2%, ELG1 repair inh -9.5%, FLuc counter 21.3µM*, Rab9 prom act -0.8% and NPC1 prom act -3.8%.
`Nc1ccc(Cl)cc1Cl` gave SMN2 splice up 2.8%.
`COC(=O)c1[nH]c2cc(C)ccc2c1NC(=O)CN1CCOCC1` gave ELG1 genotoxic 1.3%, ELG1 repair inh -10.9%, FLuc counter -7.1%, Rab9 prom act 0.9% and NPC1 prom act -0.2%.
CCOc1cccc(C(=O)NC2=NCCS2)c1 was read as ELG1 genotoxic inconclusive, ELG1 repair inh inconclusive, FLuc counter 12µM*, Rab9 prom act 0.501µM* and NPC1 prom act 0.631µM*.
COc1ccc(/C=N/Nc2ncnc3c2[nH]c2ccccc23)c(OC)c1OC was read as ELG1 genotoxic 3.3%, SMN2 splice up inconclusive, ELG1 repair inh 13.8%, FLuc counter 0.1%, Rab9 prom act -2.4% and NPC1 prom act -2.0%.
Cc1ccc(N2C(=O)[C@@H]3CSC(c4ccc(Cl)cc4)N3C2=O)cc1 (some centres not stated) was read as SMN2 splice up -11.7% and FLuc counter -1.6%.
Cc1cccc(NC(=S)N2N=CCC2c2ccccc2)c1 (configuration not stated) was read as ELG1 genotoxic inconclusive, SMN2 splice up 5.4%, ELG1 repair inh inconclusive, FLuc counter 21.3µM*, Rab9 prom act 20.2% and NPC1 prom act inconclusive.
CCOC(=O)c1ccccc1NC(=O)Cn1c(=O)n(CCCC(=O)NCc2ccc3c(c2)OCO3)c(=O)c2ccccc21 was read as SMN2 splice up 10.7% and FLuc counter 0.2%.
O=C(N/N=C/c1ccc(O)cc1)Nc1cccc2nsnc12 was read as ELG1 genotoxic 1.1%, ELG1 repair inh inconclusive, FLuc counter 12µM*, Rab9 prom act 27.9% and NPC1 prom act 10.7%.
Cc1ccc(NC(=O)Nc2cccnc2)cc1Cl was read as ELG1 genotoxic inconclusive, ELG1 repair inh inconclusive, FLuc counter 4.78µM*, Rab9 prom act 27.7% and NPC1 prom act inconclusive.
Screening O=C(NCC1CCCO1)c1cc([N+](=O)[O-])ccc1N1CCC(Cc2ccccc2)CC1 (configuration not stated) returned ELG1 genotoxic -9.0%, ELG1 repair inh 23.1µM*, FLuc counter -1.6%, Rab9 prom act -2.8% and NPC1 prom act -7.4%.
`CCOc1ccc2nc(SCc3ccccc3C#N)sc2c1` gave ELG1 genotoxic inconclusive, SMN2 splice up 11.2µM*, ELG1 repair inh inconclusive, FLuc counter 7.57µM*, Rab9 prom act 2.51µM* and NPC1 prom act 3.16µM*.
Screening Cc1ccc(C(=O)Nc2ccc(N3CCCC3)cc2)c(C)c1 returned ELG1 genotoxic 0.1%, ELG1 repair inh 0.3%, FLuc counter inconclusive, Rab9 prom act 26.7% and NPC1 prom act 17.9%.
For c1ccc(-c2noc(CC3CCCCC3)n2)cc1 the results were ELG1 genotoxic inconclusive, SMN2 splice up 16.3%, ELG1 repair inh inconclusive, FLuc counter 9.53µM*, Rab9 prom act inconclusive and NPC1 prom act 18.1%.
Screening O=C(O)c1cccc(CSc2nnc(-c3ccc(Cl)cc3)o2)c1 returned ELG1 genotoxic 16.9%, ELG1 repair inh 27.6%, FLuc counter 19µM*, Rab9 prom act -0.6% and NPC1 prom act -0.5%.
For O=c1c(O)c(-c2ccccc2)oc2cc(O)cc(O)c12 the results were ELG1 genotoxic -4.8% and ELG1 repair inh 13µM*.
Screening Cc1cccc(-n2ncc3c(NCc4ccccc4)ncnc32)c1 returned ELG1 genotoxic 18.4µM*, SMN2 splice up 10µM*, ELG1 repair inh inconclusive, FLuc counter -17.4%, Rab9 prom act -3.9% and NPC1 prom act -16.4%.
Screening O=C(COc1cccnc1[N+](=O)[O-])N1N=C(c2ccc(Cl)cc2)CC1c1ccco1 (configuration not stated) returned ELG1 genotoxic -8.2%, ELG1 repair inh inconclusive, FLuc counter -5.3%, Rab9 prom act 11.8% and NPC1 prom act 0.2%.

Screening results from PubChem.
